p97 ATPase inh: human p97 ATPase inhibition; recombinant p97 ATPase, Kinase-Glo ATP luminescence, 3 h; P55072; actives 0.42% (n = 220,000); inhibition, % at 8 µM; in the data active means inhibition above about 15%;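 further: 0% = DMSO vehicle and 100% = wells lacking enzyme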
PERK inhibitor: blocks human PERK kinase. Q9NZJ5. CHO PERK-DD fusion, SEAP luminescence translation reporter. inhibition, % at 5.6 µM. actives 0.17% (n = 220,000). AID 1416;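 active means inhibition above the mean inhibition of all tested compounds plus 3 SD, set separately per screening campaign, cut at about 2.9% in these data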;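 further: PERK kinase domain activated by AP20187 dimerizer at 100 nM; 0% = DMSO with dimerizer and 100% = rapamycin at 8.4 µM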
Redox H2O2 prof: compounds producing H2O2 with reducing agent – biochemical, NIH compound library profiling, artefact control for MLSCN library redox annotation, primary screen; DTT-dependent redox cycling H2O2, phenol red/HRP absorbance; 100% = 100 µM peroxide control, 0% = buffer; activation, % at 10 µM; actives 0.03% (n = 200,000); AID 878;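 active means activation of at least 50% relative to the plate's high and low controls in the primary single-dose screen; inactive means activation below 50%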;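 further: compound incubated with DTT at 0.8 mM final as the reducing agent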
SUMO HTRF inh: inhibitors of human SUMOylation (UBC9); P63279; HTRF SUMOylation assay, SAE1/SAE2 + UBC9, in vitro; inhibition, % at 35 µM; actives 0.36% (n = 290,000); in the data active means inhibition above about 50%, passing the limit was not always enough
Target sequence (P63279 whole entry, looked up): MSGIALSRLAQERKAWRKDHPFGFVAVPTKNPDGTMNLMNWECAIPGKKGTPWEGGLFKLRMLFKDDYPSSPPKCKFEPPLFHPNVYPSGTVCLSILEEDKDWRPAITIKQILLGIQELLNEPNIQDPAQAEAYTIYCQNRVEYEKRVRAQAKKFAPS
p97 confirm: confirmation of human p97 ATPase inhibitors; shares compounds with p97 ATPase inh; recombinant p97 ATPase, Kinase-Glo ATP luminescence; inhibition, % at 8 µM; actives 44% (n = 760); AID 1517;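 active means percent inhibition of p97 ATPase above a set limit, the primary screen's mean plus 3 SD, cut at about 15% in these data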;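 further: 0% = DMSO wells and 100% = wells lacking p97 protein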
* marks the source's active call; other numbers are inactive results; ? = inconclusive; · = no result shown. Rows were chosen to be rich in hits. Some 0.69% of all compounds tested hit in one or more screens of this group.

SMILES	p97 ATPase inh	PERK inhibitor	Redox H2O2 prof	SUMO HTRF inh	p97 confirm
CCOC(=O)C1CCN(S(=O)(=O)c2cn(C)c(=O)n(C)c2=O)CC1	2	1	0	-4	·
CC(C)(C)[C@@H]1C=C(C(=O)N2CCN(Cc3ccc4c(c3)OCO4)CC2)O[C@H](OCc2ccc(CO)cc2)C1	1	0	0	0	·
COc1ccc(/C=N\NC(=O)c2cc(O)c(O)c(O)c2)cc1CN1CCN(c2ccc(F)cc2)CC1	17*	0	1	19	26*
O=C(COc1ncnc2cc([N+](=O)[O-])ccc12)NCCc1ccc(Cl)cc1	15*	0	0	0	9
Cn1c(-c2ccccc2)c(/C=N/NC(=O)c2ccc(O)cc2)c2ccccc21	17*	0	·	-10	28*
COc1ccccc1/C=C/C(=O)N1CCc2cc(OC)c(OC)cc2C1C (stereo not given)	·	·	·	-14	·
COC(=O)c1ccccc1NC(=S)NC(=O)c1ccccc1C	36*	0	-8	13	39*
C=CCc1cccc(CNc2ccc(Br)cc2)c1O	-2	0	-1	-17	·
CCC(CC)c1nn2c(N)c(/C=C3\C(C)=Nc4ccccc43)c(=O)nc2s1	24*	1	·	12	25*
O=C(CCC(=O)NC1CCCCC1)Nc1cccnc1	·	·	·	14	·
CCOc1ccc(N=C2SC(C(=O)Nc3ccccc3C#N)C(N)=C2C(=O)Nc2ccc(Cl)cc2)cc1 (stereo not given)	19*	0	-2	-10	24*
Oc1ccc(N=Cc2ccc(O)c(O)c2)cc1	21*	-1	0	?	13
CCOCCCNC(=O)Cn1nc(Cc2ccncc2)c2ccccc2c1=O	·	·	·	-3	·
N#CC1=C2SCN(c3ccccc3)CN2C(=O)CC1c1c(Cl)cccc1Cl (stereo not given)	17*	1	-1	8	4
COCC(=O)N1CCC(Oc2ccc(C(=O)N3C[C@H]4CC[C@H]3C4)cc2)CC1	·	·	·	4	·
O=C1Nc2ccccc2/C1=N\N=C\c1ccc(O)c(O)c1	19*	-1	·	18	16*
O=C(Nc1ccc2nc(-c3ccco3)c(-c3ccco3)nc2c1)NC1CC1	31*	0	0	?	24*
Cn1cccc1/C=C1\SC(=Nc2ccc(O)cc2)NC1=O	16*	-1	·	-4	23*
CC(C)(CC(=O)O)Cc1nc(-c2ccc(Cl)cc2)no1	19*	0	0	-6	3
O=C1/C(=C/c2ccco2)SC(=S)N1c1cccnc1	18*	1	·	84*	14
O=C(Nc1ccccc1)C1CC2CCCC(C1)C2=O (stereo not given)	17*	1	2	18	6
COc1cc(NC(=O)Cn2cnc(S(=O)(=O)N3CCOCC3)c2)cc(OC)c1OC	·	·	·	16	·
CCC(C)[C@H](NC(=O)OC(C)(C)C)C(=O)NCC1CCC(C(=O)N[C@@H](Cc2ccccc2)C(=O)O)CC1 (stereo not given in full)	·	·	·	7	·
Cc1cc(SCC(=O)Nc2ccc(O)cc2)n2ncc(-c3ccccc3)c2n1	5	2	·	19	·
N#CC1=C(N)NC(=S)C(C(N)=O)C1c1ccccc1F (stereo not given)	16*	-1	·	16	6
SMILES	p97 ATPase inh	PERK inhibitor	Redox H2O2 prof	SUMO HTRF inh	p97 confirm
NC(=O)CC(NC(=O)Cc1cccc2ccccc12)c1ccc(NC2CCCCCCC2)c([N+](=O)[O-])c1 (stereo not given)	·	·	·	45	·
CCN(CC)S(=O)(=O)c1cccc(NC(=O)c2cc(-c3cccs3)nn2-c2ccccc2)c1	-1	-1	1	-8	·
Nc1ccc(C(=O)N/N=C/c2cn(Cc3ccc(F)cc3)c3ccccc23)cc1	·	·	·	-20	·
COc1cccc(NC(=O)CC(=O)c2ccccc2)c1	·	·	·	17	·
Cc1c(CC(=O)NCCCO)c(=O)oc2cc3c(cc12)CCC(C)(C)O3	·	·	·	-10	·
CSCCC(NS(=O)(=O)c1ccc(Cl)cc1)C(=O)OCC(=O)NC12CC3CC(CC(C3)C1)C2 (stereo not given)	22*	1	0	-14	-2
Clc1nc2c(-c3ccccc3)nnn2c2ccccc12	17*	0	·	36	25*
COc1ccc2c(c1)Cc1sc(NC(=O)c3ccccc3)nc1-2	18*	0	1	93	2
COc1ccc2c(c1)c(C(=O)CN1CCOCC1)c(C)n2C	-4	-1	0	14	·
Oc1cccc(NC(=S)N=Nc2c(O)[nH]c3ccc(Br)cc23)c1	25*	0	·	-12	23*
COc1ccc(-c2nc(-c3cccs3)c(-c3cccs3)[nH]2)cc1O	15*	1	-1	-3	26*
O=C1/C(=C/C=C/c2ccco2)SC(=S)N1c1ccc(O)cc1	58*	1	·	64*	31*
CCOc1ccc(C2C=C(c3ccc(F)cc3)Nc3ncnn32)cc1 (stereo not given)	2	0	1	45	·
CC(C)c1nc(CN2CCCCC2)cc(=O)[nH]1	1	1	-1	30	·
O=[n+]1c2c(n([O-])c3ccccc31)CCCC2	15*	0	0	8	4
Cc1cc(C)c2nc(SCC(=O)NNC(=O)c3ccco3)c(C)cc2c1	15*	1	-1	-10	16*
CCCCC(=O)Nc1cc(C)c(NC(=O)c2ccco2)cn1	·	·	·	7	·
O=C(NCc1ccccc1F)C1CCN(S(=O)(=O)c2ccccc2)CC1	·	·	·	-4	·
CCOC(=O)c1sc(Nc2nc(OC)cc(OC)n2)nc1C	-1	1	0	12	·
Cc1ccc(-c2nnn3c2nc(Cl)c2ccccc23)cc1	17*	1	0	8	8
Cc1[nH][nH]c(=O)c1C(c1ccc(-c2cccc(Cl)c2)o1)c1c(C)[nH][nH]c1=O	36*	1	·	88	34*
CC1Cc2cc(S(=O)(=O)N3CCC(C(=O)N4CCN(c5ccccc5F)CC4)CC3)ccc2N1C(=O)C1CC1 (stereo not given)	·	·	·	-14	·
CCOC(=O)c1c(-c2ccccc2)csc1N1C(=O)Nc2ccccc2N1O	18*	1	0	24	21*
N=c1c(C(=O)NCc2ccccc2)cc2c(=O)n3ccccc3nc2n1Cc1ccco1	23*	-1	1	46	13
N#Cc1ccsc1NC(=O)c1cccc([N+](=O)[O-])c1	0	1	-1	5	·
NS(=O)(=O)c1ccc(-c2ccc(/C=N/NC(=O)c3ccccc3O)o2)cc1	9	2	·	17	·
Cc1c(C(=O)OCC(=O)Nc2ccc(S(N)(=O)=O)cc2)oc2c1ccc1ccccc12	16*	1	0	30	8
COc1ccc(NC(=O)c2cc(-c3ccco3)nc3ccccc23)cc1S(=O)(=O)N1CCOCC1	13	1	·	36	·
O=C(CSc1ccccc1)N1CCN(c2ccccn2)CC1	1	1	-1	3	·
